Laboratory results reported in ChEMBL document CHEMBL4513216, “Probing the Open Global Health Chemical Diversity Library for Multistage-Active Starting Points for Next-Generation Antimalarials” (ACS Infect Dis, 2020).
The whole screen tested about 69,000 compounds, of which about 8,600 (12%) showed an effect of 50% or more. What follows is part of a selection rich in strong results, with near analogues and random picks from the rest.

Each compound was assayed on Plasmodium berghei (assay: Screen against P. berghei liver stage (PbLuc), transformed with Luciferase, at 10uM). Conditions: tested at 10 uM.
Format: functional, HepG2

Q: For `Cc1ccc(CN2CCC(n3cc(C(O)c4ccccc4)nn3)CC2)o1` (centres undefined), which INHIBITION is on record?
A: 48.5%

Q: For `Cc1cc(C)n2c(CCCNS(=O)(=O)c3ccc(F)cc3)nnc2n1`, which INHIBITION is on record?
A: 15.4%

Q: For `Cc1noc(CN(Cc2ccco2)Cc2cccc3c2OCO3)n1`, which INHIBITION is on record?
A: 30.3%

Q: Which INHIBITION does the source give for `CC(C)OCCN1CCc2cncnc2C1` here?
A: 24.4%

Q: How did the INHIBITION turn out when `Cc1ncncc1C(=O)N1CCCC1c1c(C)nn(C)c1Cl` (centres undefined) was run?
A: 1.78%

Q: `Cc1csc(CNCC(C)c2nc3ccccc3o2)n1` (centres undefined) was tested. Which INHIBITION did it give?
A: 48.3%

Q: With `Cc1cn2c(n1)C(CNCc1cccc3c1OCO3)CCC2` (centres undefined) as the compound, how does the INHIBITION read?
A: 62%

Q: Which INHIBITION does the source give for `Cc1csc(C2CCCCN2C(=O)c2cc(C3CC3)[nH]n2)n1` (centres undefined) here?
A: 13.6%

Q: `O=C(c1cccs1)N1CCc2c(nc(N3CCCC3)[nH]c2=O)C1` was tested. Which INHIBITION did it give?
A: 34%

Q: How did the INHIBITION turn out when `CC(C)c1ccc(/C=C/CC(=O)NC2CCS(=O)(=O)CC2)cc1` was run?
A: 71.2%

Q: For `NCCn1cc(C(=O)N2CCNC(=O)C2c2cccc(F)c2)nn1` (centres undefined), which INHIBITION is on record?
A: -13.8%

Q: `Cn1cc(C(=O)OC2CN(c3nc4c(C(F)(F)F)cccc4s3)C2)nn1` was tested. Which INHIBITION did it give?
A: -45.6%

Q: How did the INHIBITION turn out when `CN1CCN(Cc2cn3c(n2)CN(C2CCOCC2)CC3)CC1` was run?
A: 11.6%

Q: Which INHIBITION does the source give for `CC(Oc1ccc2c(c1)OCO2)C(=O)N1CCC(N2CCOCC2)CC1` (centres undefined) here?
A: 63%

Q: With `Cc1ccccc1C(CNc1ncnc2c1CCNCC2)N(C)C` (centres undefined) as the compound, how does the INHIBITION read?
A: -59.8%

Q: `Cc1nc(C2(O)CCCNCC2)sc1CCOc1ccccc1Cl` (centres undefined) was tested. Which INHIBITION did it give?
A: 55.6%

Q: For `CCC(CO)N(Cc1cccs1)C(=O)Cc1ccc(O)cc1` (centres undefined), which INHIBITION is on record?
A: 71.1%

Q: How did the INHIBITION turn out when `O=C(c1c[nH]c(=O)[nH]c1=O)N1CCCC(c2cnccn2)C1` (centres undefined) was run?
A: 53%

Q: Which INHIBITION does the source give for `CCN(CC)C(=O)c1ccc(CNc2cncc(-n3cccn3)n2)cc1` here?
A: 29.4%

Q: `CN(C)C[C@]12COC[C@H]1CN(C(=O)Cc1ccc3c(c1)OCO3)C2` was tested. Which INHIBITION did it give?
A: 23.5%

Q: With `c1cc(CNCc2ccc(Cn3cncn3)cc2)c2c(c1)OCCO2` as the compound, how does the INHIBITION read?
A: 16%

Q: For `Cc1ccc(NC2(C(=O)N3CCn4cncc4C3)CCCCC2)cc1C`, which INHIBITION is on record?
A: 42.1%

Q: With `CNC1CCN(C2CCN(c3ccc(-c4ccco4)cc3)CC2)CC1` as the compound, how does the INHIBITION read?
A: 49%

Q: For `CS(=O)(=O)N1CCN(c2ccc3ccc(C(=O)NC4CC4)cn23)CC1`, which INHIBITION is on record?
A: 22.3%

Q: How did the INHIBITION turn out when `Cc1cccc(CN2CCS(=O)(=O)[C@@H]3CCN(C(=O)C4CC4)CC[C@@H]32)n1` was run?
A: 34.9%

Q: How did the INHIBITION turn out when `N#CC1COCCN1C(=O)c1ccc2[nH]ccc2c1` (centres undefined) was run?
A: 19.7%

Q: With `COCCNC(=O)N1CCN(C(=O)c2nsc3ccc(C)cc23)CC1` as the compound, how does the INHIBITION read?
A: -32.1%

Q: `c1ccc2nc(N3CCCC3)c(NCc3nnc4n3CCC4)nc2c1` was tested. Which INHIBITION did it give?
A: 16.1%

Q: For `COCC(C)N(Cc1ccccc1OC)C(=O)c1cc(C)[nH]c(=O)c1` (centres undefined), which INHIBITION is on record?
A: 29.4%

Q: How did the INHIBITION turn out when `CN(CCc1ccccn1)C(=O)CCC1CCCN(S(C)(=O)=O)C1` (centres undefined) was run?
A: 15.3%

Q: `O=C1COC2(COCCN(c3ccccn3)C2)CN1c1cccc(F)c1` (centres undefined) was tested. Which INHIBITION did it give?
A: 31.2%

Q: `C[C@H]1C[C@@H]2CCN(Cc3ccco3)C[C@H]2O1` was tested. Which INHIBITION did it give?
A: 46.2%

Q: Which INHIBITION does the source give for `CO[C@H]1CN(C(=O)c2ccc3c(c2)OCO3)[C@@H]2COC[C@H]12` here?
A: 1.48%

Q: Which INHIBITION does the source give for `COc1ccc(CN(Cc2cncn2C)CC2CCCO2)c(OC)c1` (centres undefined) here?
A: 50%

Q: For `COC(=O)CCN(C)Cc1cc(Br)cs1`, which INHIBITION is on record?
A: 60.2%

Q: For `Cc1oc(-c2ccco2)nc1CN1CCCC(Cn2cncn2)C1` (centres undefined), which INHIBITION is on record?
A: -97.8%

Q: `Cc1cc(C2CCCN(Cc3nc(Cc4ccccc4)no3)C2)n[nH]1` (centres undefined) was tested. Which INHIBITION did it give?
A: 79.7%

Q: `Cc1nn(CC(=O)O)c2nccc(-c3ccc(F)cc3)c12` was tested. Which INHIBITION did it give?
A: 39.5%

Q: Which INHIBITION does the source give for `O=C(NC[C@]1(O)CN(Cc2ncccc2F)C[C@H]1O)c1cc[nH]n1` here?
A: 40.4%

Q: With `CC(=O)N1CCOCC(Cc2ccc3c(ccn3C)c2)C1` (centres undefined) as the compound, how does the INHIBITION read?
A: -20.265%

Q: With `CCOCCOC(C)C(=O)NCc1ccc(N2CCCCC2)cc1` (centres undefined) as the compound, how does the INHIBITION read?
A: 21.7%

Q: `CC(C)NC(=O)N1CC[C@@H](N(C)C)[C@@H]1Cc1ccccc1` was tested. Which INHIBITION did it give?
A: 0.804%

Q: Which INHIBITION does the source give for `CNc1nc2cn(CCc3ccc(C)cc3)c(=O)c-2c[nH]1` here?
A: 3.52%

Q: For `c1ccc(NCc2cnc3n2CCN(C2CCOC2)CC3)nc1` (centres undefined), which INHIBITION is on record?
A: 81.2%

Q: For `CCC(Nc1nc(CCN)nc2ccccc12)c1cc(C)ccn1` (centres undefined), which INHIBITION is on record?
A: -1.25%

Q: How did the INHIBITION turn out when `c1cc2c(c(-c3cc(N4CCOCC4)ncn3)c1)CCNC2` was run?
A: 58.6%

Q: Which INHIBITION does the source give for `Cc1csc(CN2CCC[C@]3(C[C@@H](Oc4ccccn4)CO3)C2)n1` here?
A: 64.4%

Q: Which INHIBITION does the source give for `c1ccc(CCN2CCC(OCC3CCCCO3)CC2)nc1` (centres undefined) here?
A: 7.24%

Q: With `CN(Cc1cnc(N)nc1)CC1CCCN(CCc2ccc(Cl)cc2)C1` (centres undefined) as the compound, how does the INHIBITION read?
A: -7.94%

Q: `Cc1ccc(CNC(=O)CN2CCCC(Cn3cncn3)C2)cc1` (centres undefined) was tested. Which INHIBITION did it give?
A: 31.8%

Q: Which INHIBITION does the source give for `O=C(NCC1CCC1)c1cccc(CN2CCS(=O)(=O)CC2)c1` here?
A: 33.4%

Q: With `N#Cc1ccc(CNC(=O)C2=NN(c3ccccc3)C(=O)CN2)cc1` as the compound, how does the INHIBITION read?
A: -72.2%

Q: For `CC(=O)N(CCc1ccccc1)CC(=O)NC1(C#N)CC1`, which INHIBITION is on record?
A: -3.39%

Q: For `CN(C)CCN1CCO[C@@H]2CN(C(=O)c3cccs3)CC[C@@H]2C1`, which INHIBITION is on record?
A: 15.9%
